Compound activity from PubChem.
Only some compounds are listed: those with a hit (about 3% of all), similar ones and a draw of the others.
SENP6 inh: SENP6 protease inhibitors, primary screen, biochemical, luminescence, uHTS; Sentrin-specific protease 6 (Homo sapiens), Q9GZR1; Recombinant SENP6 catalytic domain, aminoluciferin luminescence; inhibition, % at 10 µM; actives 1.8% (n = 330,000);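 active means inhibition above about 50% at the single tested dose, limit read from the data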;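 further: plate controls were DMSO wells with enzyme for no effect and DMSO wells lacking enzyme for full effect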
Target sequence (Q9GZR1 628-1112 limits assumed): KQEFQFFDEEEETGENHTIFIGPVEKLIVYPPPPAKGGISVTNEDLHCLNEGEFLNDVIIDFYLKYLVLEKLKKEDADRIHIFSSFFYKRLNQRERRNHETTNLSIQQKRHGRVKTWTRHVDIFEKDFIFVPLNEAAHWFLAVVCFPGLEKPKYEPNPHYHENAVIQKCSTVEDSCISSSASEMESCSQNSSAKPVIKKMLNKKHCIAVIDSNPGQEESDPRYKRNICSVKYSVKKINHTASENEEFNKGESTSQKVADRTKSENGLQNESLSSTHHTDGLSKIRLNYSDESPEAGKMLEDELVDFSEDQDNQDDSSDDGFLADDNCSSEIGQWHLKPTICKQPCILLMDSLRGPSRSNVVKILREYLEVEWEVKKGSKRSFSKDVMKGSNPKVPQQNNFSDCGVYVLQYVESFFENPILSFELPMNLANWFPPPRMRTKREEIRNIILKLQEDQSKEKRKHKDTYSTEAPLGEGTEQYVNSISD
SENP7 block: SENP7 protease inhibitors, primary screen, biochemical, luminescence, uHTS. Sentrin-specific protease 7 (Homo sapiens), Q9BQF6. recombinant SENP7, Z-RLRGG-aminoluciferin luminescence, 40 min. inhibition, % at 5 µM. actives 1.5% (n = 330,000);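 active means inhibition above about 50% at the single test dose, limit read from the data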;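 further: plate controls were DMSO with enzyme for no effect and no enzyme buffer wells for full effect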
SENP8 block-1: SENP8 protease inhibitors, primary screen, biochemical, luminescence; AID 2540, 2010; Sentrin-specific protease 8 (Homo sapiens), Q96LD8; inhibition, % at 10 µM; actives 1.2% (n = 330,000); purified SENP8, Z-RLRGG-aminoluciferin cleavage; in the data active means inhibition above about 50%
SENP8 block-2: human SENP8 protease inhibitors, primary screen, biochemical, fluorescence, Nedd8 protein substrate, uHTS | actives 0.64% (n = 360,000) | AID 602440, 2012 | recombinant SENP8 | inhibition, % at 20 µM; in the data active means inhibition mostly above about 40%, no sharp cut-off; inactive means mostly below about 27%
PPC-1+TRAIL kill: compounds killing PPC-1 cancer cells with TRAIL present, primary screen, TRAIL potentiator project, ATPLite luminescence, uHTS; PPC-1 cells + TRAIL, ATPLite viability luminescence; cell killing (% activity), % at 4 µM or 5 µM; actives 0.41% (n = 220,000); AID 1443, 2008;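 active means cell killing above 50% in the first pass at 4 µM, then a duplicate retest at 5 µM averaging 50% or more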;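 further: plate controls were cells with TRAIL plus DMSO for no effect and medium-only wells lacking cells for full effect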
C8 TRAIL sens: viability loss with TRAIL in NB7+C8 cells, primary screen, TRAIL sensitizer project, cell-based, ATPlite luminescence. inhibition (viability loss, TRAIL sensitization), % at 10 µM. actives 1% (n = 360,000);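 active means compounds causing at least 50% loss of cell viability in the single-dose screen, relative to plate controls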
SENP8 confirm: SENP8 protease inhibitors, retest, confirmation, biochemical, luminescence, single concentration. shares compounds with SENP7 block. Recombinant SENP8, Z-RLRGG-aminoluciferin luminescence, 60 min. inhibition, % at 12.5 µM. actives 40% (n = 6,200);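 active means mean inhibition across replicates above about 50%, limit read from the data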
SENP6 conf: SENP6 protease inhibitors, confirmation, biochemical, luminescence, single concentration | actives 58% (n = 6,200) | shares compounds with SENP7 block | recombinant SENP6, Z-RLRGG-aminoluciferin luminescence | inhibition, % at 12.5 µM
SENP7 confirm: SENP7 protease inhibitors, retest, confirmation, biochemical, luminescence, single concentration; shares compounds with SENP7 block; recombinant SENP7, Z-RLRGG-aminoluciferin luminescence, 40 min; inhibition, % at 12.5 µM; actives 69% (n = 6,200); AID 488917, 2010
Casp3 select: caspase-3 protease inhibitors, confirmation, selectivity assay for SENP inhibitor project, biochemical, single concentration; shares compounds with SENP7 block; purified caspase-3, Z-DEVD-aminoluciferin luminescence, 60 min; inhibition, % at 12.5 µM; actives 60% (n = 6,200); AID 488918, 2010;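 active means mean inhibition above about 50%, limit read from the data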;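 further: plate controls were enzyme with DMSO for no effect and wells without caspase-3 for full effect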
SENP luc ctr: counter-screen for SENP inhibitors: luminescence interference; inhibition, % at 12.5 µM; shares compounds with SENP7 block; Pre-incubated SENP8/Z-RLRGG-aminoluciferin, luciferase luminescence interference; AID 488919; actives 39% (n = 6,200);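 active means mean inhibition above about 50% when retested at one dose, limit read from the data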;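 further: plate controls were DMSO wells with completed reaction for no effect and substrate without enzyme for full effect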
* marks the source's active call; other numbers are inactive results; nt = no result shown.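 How the source made its calls, unless noted: active means mean inhibition above about 50% in the one-dose retest (limit read from the data); inactive means the rest.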

SMILES	SENP6 inh	SENP7 block	SENP8 block-1	SENP8 block-2	PPC-1+TRAIL kill	C8 TRAIL sens	SENP8 confirm	SENP6 conf	SENP7 confirm	Casp3 select	SENP luc ctr
CCOC(=O)C1CCCN(C(=O)C(CCSC)NC(=O)COc2ccccc2)C1 (centres undefined)	-9	-11	3	3	nt	-17	nt	nt	nt	nt	nt
COC(C[C@@H](O)C[C@H](O)[C@@H](C)OCc1ccccc1)OC	-20	-1	-9	13	9	1	nt	nt	nt	nt	nt
O=C(SCC(O)C(O)CS)c1cccs1 (centres undefined)	-5	4	-3	7	-6	-13	nt	nt	nt	nt	nt
CC1CCN(C(=O)c2ccc(-c3ccccc3Cl)o2)CC1	72*	42	49	6	nt	30	66*	66*	82*	51*	65*
CCOc1nc2cnccc2n(CC(=O)Nc2c(C)cccc2CC)c1=O	-17	6	-14	6	nt	2	nt	nt	nt	nt	nt
O=C(CCN1C(=O)/C(=C\c2ccccc2F)SC1=S)Nc1ccc(C(=O)O)c(O)c1	66*	12	64*	10	nt	-1	78*	73*	67*	12	52*
Cc1cccc(NC(=O)c2ccc3nccnc3c2)n1	8	3	-4	-13	nt	11	nt	nt	nt	nt	nt
c1ccc(-c2nnc(NC3=NCCC3)o2)cc1	7	43	37	24	40	33	nt	nt	nt	nt	nt
Cc1ccccc1-c1nc2cc(N)ccc2o1	72*	74*	60*	-264	45	40	9	9	-3	0	1
CSc1ncccc1C(=O)OCC(=O)c1ccccc1	53*	34	28	-1	-12	1	7	20	70*	56*	-2
CC(C)(C)NC(=O)Nc1ccccc1C(N)=O	0	-1	-6	-33	24	-3	nt	nt	nt	nt	nt
COc1ccc(-c2cn3cc(C(F)(F)F)cc(Cl)c3n2)cc1	-4	-3	-3	-442	28	39	nt	nt	nt	nt	nt
O=C(NCCCCNC(=O)c1ccccc1Br)c1ccccc1Br	-4	2	3	18	nt	19	nt	nt	nt	nt	nt
Fc1ccc(COc2ccc(C(=S)N3CCCC3)cc2)cc1	62*	40	38	12	nt	-3	60*	54*	76*	46	28
NC1=NC(=O)C(CC(=O)Nc2ccc3c(c2)OCO3)S1 (centres undefined)	8	14	3	13	1	-3	nt	nt	nt	nt	nt
COc1cccc2sc(N(C)c3ccccc3)nc12	47	89*	76*	16	39	60*	-8	83*	96*	78*	83*
O=C(Nc1cccc(O)c1)C(=O)Nc1ccccn1	96*	97*	87*	16	42	71*	93*	93*	100*	96*	82*
COc1ccc(C(=O)/C=C/c2ccc(F)cc2)c(OC(=O)c2ccc([N+](=O)[O-])cc2)c1	38	-14	-20	29	-14	12	nt	nt	nt	nt	nt
CCSc1nnc(COc2ccccc2)n1CC	-3	2	2	0	-15	-1	nt	nt	nt	nt	nt
CC(Sc1nncs1)C(=O)NCC(=O)Nc1ccc(F)c(F)c1F (centres undefined)	4	0	3	5	15	-11	nt	nt	nt	nt	nt
O=C1Nc2ccc(Br)cc2/C1=C/C(=O)c1ccc2c(c1)OCO2	-1	-5	1	-10	4	38	nt	nt	nt	nt	nt
CC(C(=O)O)c1ccc(C(=O)c2ccccc2)s1 (centres undefined)	68*	41	52*	7	nt	-5	62*	52*	79*	88*	61*
CCOC(=O)c1c(N2CCN(c3ccccc3)CC2)cc(C)nc1C	7	-3	2	3	nt	2	nt	nt	nt	nt	nt
Cc1nc2ccc(NC(=O)c3sccc3C)cc2s1	85*	69*	60*	16	28	20	71*	71*	90*	81*	73*
O=C1Nc2cc(C(=O)NCCCN3CCCC3)ccc2S/C1=C\c1ccccc1	12	5	4	-21	nt	11	nt	nt	nt	nt	nt
SMILES	SENP6 inh	SENP7 block	SENP8 block-1	SENP8 block-2	PPC-1+TRAIL kill	C8 TRAIL sens	SENP8 confirm	SENP6 conf	SENP7 confirm	Casp3 select	SENP luc ctr
CC(C)(C)NC(=O)COc1ccc(-c2ccccc2)cc1	51*	32	-1	14	22	12	36	28	62*	31	21
C=C(Cl)COc1ccc2c(CC)cc(=O)oc2c1	-18	57*	-20	-129	10	21	6	6	6	3	0
COc1ccc(C(=O)Nc2ccccc2C(N)=O)cc1	65*	37	5	-23	32	52*	22	19	68*	65*	53*
COc1ccc(CCNC(=O)CO/N=C/c2cc3c(cc2Br)OCO3)cc1OC	4	-16	1	3	-9	44	nt	nt	nt	nt	nt
O=C(Nc1ccc(N2CCCC2)c(Cl)c1)c1cccs1	26	49	58*	-7	41	27	79*	74*	92*	70*	62*
COc1ccc(C2C(C(=O)N3CC(C)CC(C)C3)c3ccccc3C(=O)N2C)cc1 (centres undefined)	2	2	1	12	0	28	nt	nt	nt	nt	nt
O=c1c2ccccc2cnn1CCOc1cccc(Br)c1	74*	58*	60*	8	nt	23	55*	68*	86*	58*	6
